Experimental data taken from PubChem BioAssay (Tox21).
Several values for one entry are separate records, joined by “and”; a condition that tells them apart may be missing. Equal entries are not always repeated. Inconclusive results are not listed. More than one record can exist for a structure, and the calls need not agree. Activity calls are given as the source filed them. Unless noted, the call rests on the fitted dose curve; in most records, active means well fitted curve in the direction sought with a large enough effect in the repeat runs; inconclusive means weak or mixed curves; inactive means no such curve, though single readings can be large; an effect the other way counts as inactive or inconclusive.

What was measured:
[1] = qHTS assay for identifying genotoxic compounds that show differential cytotoxicity against isogenic chicken DT40 cell lines with known DNA damage response pathways - wild type cell line (AID 743012); further: nearly all actives have a fitted effect of over 60% in size; further: potency means the concentration at half of the fitted maximal effect
How it was run: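 Endpoint: CellTiter-Glo luminescence, 30 min RT. Cells: wild type DT40, 300/well. Exposure: compounds in DMSO, 40 h, 37 C/5% CO2, after ~0.5 h pre-incubation.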

[2] = qHTS assay for identifying genotoxic compounds that show differential cytotoxicity against isogenic chicken DT40 cell lines with known DNA damage response pathways - Rev3 mutant cell line (AID 743014); further: nearly all actives have a fitted effect of over 55% in size; further: potency means the concentration at half of the fitted maximal effect
[3] = qHTS assay for identifying genotoxic compounds that show differential cytotoxicity against isogenic chicken DT40 cell lines with known DNA damage response pathways - Rad54/Ku70 mutant cell line (AID 743015); further: nearly all actives have a fitted effect of over 60% in size; further: potency means the concentration at half of the fitted maximal effect
[4] = qHTS assay to identify small molecule antagonists of the androgen receptor (AR) signaling pathway - cell viability counter screen (AID 743033; further: nearly all actives have a fitted effect of over 45% in size; further: potency means the concentration at half of the fitted maximal effect)
[5] = qHTS assay to identify small molecule antagonists of the androgen receptor (AR) signaling pathway using the MDA cell line - cell viability counter screen (AID 743041; further: nearly all actives have a fitted effect of over 45% in size; further: potency means the concentration at half of the fitted maximal effect)
How it was run: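 Using the breast carcinoma line MDA-kb2 AR-luc, test chemicals were co-incubated with R1881 for 16 h; CellTiter-Fluor reagent, added at 15.5 h, provided a fluorescence measure of live cells.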

[6] = qHTS assay to identify small molecule antagonists of the thyroid receptor (TR) signaling pathway - cell viability counter screen (AID 743064); further: nearly all actives have a fitted effect of over 50% in size; further: potency means the concentration at half of the fitted maximal effect
How it was run: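 GH3.TRE-Luc cells, 4 h pre-plating; cpd + T3 1 nM final; 37 °C 23.5 h; CellTiter-Fluor 30 min; fluorescence read.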

[7] = test system: thyroid hormone receptor (rat, GH3 cells); assay: qHTS assay to identify small molecule agonists of the thyroid receptor (TR) signaling pathway (AID 743066; calls by dose curve)
[8] = qHTS assay to identify small molecule antagonists of the estrogen receptor alpha (ER-alpha) signaling pathway - cell viability counter screen (AID 743074; calls by dose curve; further: nearly all actives have a fitted effect of over 45% in size; further: potency means the concentration at half of the fitted maximal effect)
[9] = molecular target: Estrogen receptor (Homo sapiens) (UniProt P03372); assay: qHTS assay to identify small molecule agonists of the estrogen receptor alpha (ER-alpha) signaling pathway using the BG1 cell line (AID 743079); further: nearly all actives have a fitted effect of over 20% in size; further: potency means the concentration at half of the fitted maximal effect
[10] = qHTS assay to identify small molecule antagonists of the estrogen receptor alpha (ER-alpha) signaling pathway using the BG1 cell line (AID 743080; calls by dose curve; further: nearly all actives have a fitted effect of over 25% in size; further: potency means the concentration at half of the fitted maximal effect)
How it was run: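 Antagonist mode: compounds in DMSO were pinned onto BG1-Luc-4E2 cells alongside 17beta-estradiol agonist, incubated 21.5 h, and ERE-driven luciferase measured with ONE-Glo. Cytotoxicity was multiplexed using CellTiter-Fluor fluorescence.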

[11] = qHTS assay to identify small molecule antagonists of the estrogen receptor alpha (ER-alpha) signaling pathway using the BG1 cell line - cell viability counter screen (AID 743081);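 further: compound given together with 17beta-estradiol as the ER stimulus; nearly all actives have a fitted effect of over 45% in size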; further: potency means the concentration at half of the fitted maximal effect
[12] = molecular target: Androgen receptor (Homo sapiens) (UniProt P10275); assay: qHTS assay to identify small molecule agonists of the androgen receptor (AR) signaling pathway using the MDA cell line (AID 743040; further: nearly all actives have a fitted effect of over 20% in size)
How it was run: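 Stable MMTV-luciferase reporter in MDA-kb2 cells; note the promoter carries GR as well as AR response elements. 16 h compound treatment, 37C, 0% CO2; ONE-Glo luminescence endpoint.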

[13] = molecular target: Androgen receptor (Homo sapiens) (UniProt P10275); assay: qHTS assay to identify small molecule antagonists of the androgen receptor (AR) signaling pathway using the MDA cell line (AID 743042; further: nearly all actives have a fitted effect of over 55% in size; further: potency means the concentration at half of the fitted maximal effect)
How it was run: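 Antagonist mode: compounds plus R1881 agonist added to MDA-kb2 AR-luc cells, incubated 16 h at 37C. Luciferase reporter luminescence quantified, with multiplexed CellTiter-Fluor readout for cell viability.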

Aromatase (Homo sapiens) = Aromatase (Homo sapiens) (UniProt P11511); assay: qHTS assay to identify aromatase inhibitors (AID 743083); further: nearly all actives have a fitted effect of over 55% in size; further: potency means the concentration at half of the fitted maximal effect
[14] = qHTS assay to identify small molecule antagonists of the thyroid receptor (TR) signaling pathway (AID 743065); further: nearly all actives have a fitted effect of over 55% in size; further: potency means the concentration at half of the fitted maximal effect
How it was run: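 Antagonism measured as loss of luciferase signal in GH3 cells stably carrying a TRE-luciferase reporter, co-treated with compound and T3 (1 nM final) for 23.5 h at 37 C. Viability was read in the same well by CellTiter-Fluor.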

[15] = molecular target: Estrogen receptor (Homo sapiens) (UniProt P03372); assay: qHTS assay to identify small molecule antagonists of the estrogen receptor alpha (ER-alpha) signaling pathway (AID 743069; active means well fitted curve in the direction sought with a large enough effect in the signal ratio in the repeat runs, not every such curve was filed as active; the % refers to the signal ratio)
How it was run: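 Fluorescence intensity from a beta-lactamase FRET substrate served as the read-out. Cells: HEK293 with stably integrated ER-alpha-UAS-bla reporter. Agonist 17beta-estradiol was co-added with compounds; incubation 18 hr at 37C, substrate 2 hr at room temperature.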

[16] = molecular target: Estrogen receptor (Homo sapiens) (UniProt P03372); assay: qHTS assay to identify small molecule agonists of the estrogen receptor alpha (ER-alpha) signaling pathway (AID 743075; calls by dose curve)
[17] = qHTS assay to identify small molecule antagonists of the glucocorticoid receptor (GR) signaling pathway - cell viability counter screen (AID 720693); further: nearly all actives have a fitted effect of over 55% in size
[18] = molecular target: Androgen receptor (Homo sapiens) (UniProt P10275); assay: qHTS assay to identify small molecule antagonists of the androgen receptor (AR) signaling pathway (AID 743035; active means well fitted inhibition curve with a large enough effect in the signal ratio in the repeat runs, not every such curve was filed as active; the % refers to the signal ratio; further: potency means the concentration at half of the fitted maximal effect)
How it was run: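 R1881 agonist challenge of a HEK293 UAS-beta-lactamase AR reporter line in the presence of compound (16 h, 37C); signal taken as FRET fluorescence after 2 h with LiveBLAzer B/G substrate at room temperature.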

[19] = molecular target: Androgen receptor (Homo sapiens) (UniProt P10275); assay: qHTS assay to identify small molecule agonists of the androgen receptor (AR) signaling pathway (AID 743036; active means well fitted activation curve with a large enough effect in the signal ratio in the repeat runs, with a control signal flat, not every such curve was filed as active; the % refers to the signal ratio)
How it was run: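 AR-bla HEK293 cells, 2,000/well; 4 h preincubation 37C/5% CO2; compound (DMSO) 16 h at 37C; LiveBLAzer B/G FRET substrate 2 h RT; fluorescence intensity read-out.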

Measured: Potency

Androgen receptor (Homo sapiens), sequence (P10275 whole entry, looked up): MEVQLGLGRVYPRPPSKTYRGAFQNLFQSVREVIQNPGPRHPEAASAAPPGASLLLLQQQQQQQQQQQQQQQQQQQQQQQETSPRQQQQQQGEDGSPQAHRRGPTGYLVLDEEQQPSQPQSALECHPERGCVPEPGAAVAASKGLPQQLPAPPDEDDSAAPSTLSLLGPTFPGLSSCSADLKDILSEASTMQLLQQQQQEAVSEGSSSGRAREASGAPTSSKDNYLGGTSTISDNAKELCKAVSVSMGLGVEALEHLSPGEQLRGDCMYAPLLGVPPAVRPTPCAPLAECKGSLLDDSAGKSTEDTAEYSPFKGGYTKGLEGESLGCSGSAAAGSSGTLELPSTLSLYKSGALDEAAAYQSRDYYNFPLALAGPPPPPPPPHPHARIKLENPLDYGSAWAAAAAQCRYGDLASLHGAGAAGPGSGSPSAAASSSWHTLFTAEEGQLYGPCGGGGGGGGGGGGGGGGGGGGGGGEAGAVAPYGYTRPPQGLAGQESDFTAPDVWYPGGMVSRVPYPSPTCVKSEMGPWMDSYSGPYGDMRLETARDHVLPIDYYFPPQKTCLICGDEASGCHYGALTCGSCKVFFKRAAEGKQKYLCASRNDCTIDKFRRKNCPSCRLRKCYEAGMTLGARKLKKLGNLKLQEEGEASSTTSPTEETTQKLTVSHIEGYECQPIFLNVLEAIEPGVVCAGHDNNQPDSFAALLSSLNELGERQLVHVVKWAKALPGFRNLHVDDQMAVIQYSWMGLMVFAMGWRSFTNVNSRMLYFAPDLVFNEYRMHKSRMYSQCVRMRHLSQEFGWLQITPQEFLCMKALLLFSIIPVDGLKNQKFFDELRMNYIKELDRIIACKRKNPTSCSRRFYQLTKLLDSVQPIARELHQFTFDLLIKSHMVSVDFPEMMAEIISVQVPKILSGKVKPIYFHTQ
Estrogen receptor (Homo sapiens), sequence (P03372 whole entry, looked up): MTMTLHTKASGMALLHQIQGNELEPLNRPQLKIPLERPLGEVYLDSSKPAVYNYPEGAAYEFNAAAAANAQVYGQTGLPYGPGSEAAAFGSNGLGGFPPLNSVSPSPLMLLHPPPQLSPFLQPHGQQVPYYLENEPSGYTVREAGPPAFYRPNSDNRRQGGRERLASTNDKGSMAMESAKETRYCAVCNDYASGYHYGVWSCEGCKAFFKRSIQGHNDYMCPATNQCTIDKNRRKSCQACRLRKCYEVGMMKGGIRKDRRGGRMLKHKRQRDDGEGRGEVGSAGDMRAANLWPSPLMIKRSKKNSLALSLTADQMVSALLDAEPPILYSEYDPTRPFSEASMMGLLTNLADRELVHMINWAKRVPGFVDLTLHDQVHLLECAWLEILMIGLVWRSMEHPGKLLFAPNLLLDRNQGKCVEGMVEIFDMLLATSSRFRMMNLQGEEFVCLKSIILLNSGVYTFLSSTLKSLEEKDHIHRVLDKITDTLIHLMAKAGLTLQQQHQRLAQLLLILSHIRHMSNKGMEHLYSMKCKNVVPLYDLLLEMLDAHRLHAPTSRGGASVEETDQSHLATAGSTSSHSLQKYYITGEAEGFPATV
Aromatase (Homo sapiens), sequence (P11511 whole entry, looked up): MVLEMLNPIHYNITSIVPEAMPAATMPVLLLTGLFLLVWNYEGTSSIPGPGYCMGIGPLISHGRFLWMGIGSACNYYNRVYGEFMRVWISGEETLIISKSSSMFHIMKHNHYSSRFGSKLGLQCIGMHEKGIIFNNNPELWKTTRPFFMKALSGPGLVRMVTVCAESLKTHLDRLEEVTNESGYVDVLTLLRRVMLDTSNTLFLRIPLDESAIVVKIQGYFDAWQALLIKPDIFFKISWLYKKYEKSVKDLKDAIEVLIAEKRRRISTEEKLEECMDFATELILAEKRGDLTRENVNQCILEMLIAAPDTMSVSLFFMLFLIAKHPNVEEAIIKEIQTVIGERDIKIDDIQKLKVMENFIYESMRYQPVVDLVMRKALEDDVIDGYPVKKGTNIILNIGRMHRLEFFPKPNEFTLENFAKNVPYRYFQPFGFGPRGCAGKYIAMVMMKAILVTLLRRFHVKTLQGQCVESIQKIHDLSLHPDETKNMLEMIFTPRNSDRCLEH

O=C1OC(O)C(C(Cl)Cl)=C1Cl (centres undefined)
inactive: [5] | [7] | [8] | [9] | [10] | [11]
active: [1] 17.8 µM | [2] 1.26 µM | [3] 19.9 µM | [4] 22.5 µM | [6] 31.6 µM

CCCCCCCCCCCCCCCCC(C(=O)O)C(O)(CC(=O)O)C(=O)O (centres undefined)
active: [6] 26.6 µM | [8] 26.8 µM
not listed: [7] | [14] | [15] | [16] | [17] | [18] | [19]
inactive: all other assays above

COc1cccc(-c2ccc(/C=C\CN3CCCCCC3)cc2Cl)c1
active: [1] 3.05 µM | [2] 0.483 µM | [3] 2.16 µM | [4] 38.7 µM | [6] 21.6 µM | [14] 21.6 µM | Aromatase (Homo sapiens) 60.9 µM
inactive: [15] | [8] | [16] | [11]

NCc1cccc(C2CCN(C(=O)c3ccc(C#Cc4ccccc4F)o3)CC2)c1
active: [1] 17.2 µM | [2] 30.6 µM | [3] 17.2 µM | [4] 21.9 µM | [6] 7.7 µM | [14] 7.7 µM | [8] 54.9 µM | Aromatase (Homo sapiens) 68.6 µM
inactive: [12] | [7] | [16]

CN(C)CCC(O)(c1ccccc1)c1ccccc1Cl (centres undefined)
inactive: [17] | [5] | [7] | [15] | [8] | [16] | [9] | [10] | Aromatase (Homo sapiens)

CO[C@H]1C[C@@H]2CC[C@@H](C)[C@@](O)(O2)C(=O)C(=O)N2CCCC[C@H]2C(=O)O[C@H]([C@H](C)C[C@@H]2CC[C@@H](O)[C@H](OC)C2)CC(=O)[C@H](C)C=C(C)[C@@H](O)[C@@H](OC)C(=O)[C@H](C)C[C@H](C)/C=C/C=CC=C1C
active: [1] 2.4 nM and 3 nM | [2] 2.7 nM and 2.4 nM | [3] 3.3 nM and 5.3 nM | [18] 10.7 µM and 26.8 µM | [5] 29.8 µM | [13] 21.1 µM and 23.7 µM | [6] 15 µM and 9.44 µM | [14] 15 µM | [8] 23.9 µM | [10] 3.8 nM and 7.5 nM | [11] 23.7 µM and 3.76 µM | Aromatase (Homo sapiens) 2.11 µM
inactive: [4] | [12] | [16]

CN[C@H]1CC[C@@H](c2ccc(Cl)c(Cl)c2)c2ccc(S(N)(=O)=O)cc21
inactive: [19] | [12] | [16] | [11]
active: [1] 13.7 µM | [2] 13.7 µM | [3] 13.7 µM | [4] 54.9 µM | [18] 43.6 µM | [13] 68.6 µM | [6] 8.63 µM | [14] 4.33 µM | [10] 68.6 µM | Aromatase (Homo sapiens) 48.6 µM

C[C@H](O)CN(C)C
not listed: [9] | [12] | [13] | [17] | [18] | [19]
inactive: all other assays above

NCCO/C=C/[C@H](N)C(=O)O
active: [9] 26.6 µM
not listed: [12] | [13] | [17] | [18] | [19]
inactive: all other assays above

CC(C)(O/N=C(\C(=O)N[C@@H]1C(=O)N2C(C(=O)[O-])=C(C[n+]3ccccc3)CS[C@H]12)c1csc(N)n1)C(=O)O
not listed: [8] | [12] | [13] | [14] | [17] | [18] | [19]
inactive: all other assays above

CC(C)[N+]1(C)[C@@H]2CC[C@H]1CC(OC(=O)C(CO)c1ccccc1)C2 (some centres undefined)
inactive: [17] | [5] | [7] | [15] | [8] | [16] | [10] | [11]
26.6 µM (active) and inactive: [9]

CS(=O)(=O)c1ccc([C@@H](O)[C@@H](COC(=O)CN)NC(=O)C(Cl)Cl)cc1
active: [1] 5.96 µM | [2] 6.68 µM | [3] 7.5 µM
not listed: [4] | [12] | [13] | [17] | [18] | [19]
inactive: all other assays above
